We go through 33 compounds from PubChem BioAssay AID1347414 (National Center for Advancing Translational Sciences (NCATS), 2020).

Records with an inconclusive call do not appear. Active and inactive are the calls of the source. Calls come from the whole dose curve; as a rule, active = well fitted inhibition curve with a large enough effect; inconclusive = small, poorly fitted or top-dose-only effect; inactive = no such curve, though single readings can be large or run the other way.
Potency is the fitted concentration of half-maximal effect.

The assay can be described thus: qHTS to identify inhibitors of the type 1 interferon - major histocompatibility complex class I in skeletal muscle: Secondary screen by immunofluorescence. Note: nearly all actives have a fitted effect of over 70% in size. The note with it: C25cl48 myoblasts, IFN-b induced HLA-ABC immunofluorescence, 24 h; series mostly up to 49.8 µM. The method, boiled down:
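Immortalized human myoblasts C25cl48 were stimulated with 4.0 ng/ml IFN-beta and exposed to an 11-point 1:3 compound titration, top 50 uM, for 24 h at 37 C. They were then fixed and immunostained for HLA-ABC, and quantified by laser scanning cytometry.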
On the technique in general: qHTS replaces the single test concentration by a dilution series.
As for `COc1cccc2c1C(=O)c1c(O)c3c(c(O)c1C2=O)C[C@@](O)(C(=O)CO)C[C@@H]3O[C@H]1C[C@H](N)[C@@H](O)[C@H](C)O1`, the Potency was 914 nM (active).

With `Cc1oncc1C(=O)Nc1ccc(C(F)(F)F)cc1`, the Potency entry is “inactive”.

Take `C=C1C(=O)O[C@H]2C[C@H](C)C(/C=C/C(C)=O)=CC[C@H]12`: the Potency is 5760 nM (active).

For `C/C=C1\NC(=O)[C@H]2CSSCCC=C[C@H](CC(=O)N[C@H](C(C)C)C(=O)N2)OC(=O)[C@H](C(C)C)NC1=O`, the Potency was 5.8 nM (active).

In the case of `CC(C)(C)CC(=O)OCC(=O)[C@@]1(O)CC[C@H]2[C@@H]3CCC4=CC(=O)C=C[C@]4(C)[C@H]3[C@@H](O)C[C@@]21C`, the Potency result was “inactive”.

As to `O=C(/C=C\n1cnc(-c2cc(C(F)(F)F)cc(C(F)(F)F)c2)n1)NNc1cnccn1`, the Potency is 324 nM (active).

As for `COc1nnc2ccc(N3CCC(c4ccc(OCCN5CCN(C)C(=O)[C@H]5C)cc4)CC3)nn12`, the Potency was 14.5 nM (active).

Turning to `N#CCC1(n2cc(-c3ncnc4[nH]ccc34)cn2)CN(C2CCN(C(=O)c3ccnc(C(F)(F)F)c3F)CC2)C1`, the Potency was 1290 nM (active).

As for `CO[C@H]1/C=C\C=C(\C)C(=O)NC2=CC(=O)C(NCCN(C)C)=C(C[C@@H](C)C[C@H](OC)[C@H](O)[C@@H](C)/C=C(/C)[C@@H]1OC(N)=O)C2=O`, the Potency entry was “inactive”.

Take `CCCCC(=O)O[C@]1(C(=O)CO)[C@@H](C)C[C@H]2[C@@H]3CCC4=CC(=O)C=C[C@]4(C)[C@@]3(F)[C@@H](O)C[C@@]21C`: the Potency result is “inactive”.

On to `C[C@@]12O[C@@H](C[C@]1(O)CO)n1c3ccccc3c3c4c(c5c6ccccc6n2c5c31)CNC4=O`, for which the Potency is 647 nM (active).

Turning to `CC(=O)[C@]1(O)Cc2c(O)c3c(c(O)c2[C@@H](O[C@H]2C[C@H](N)[C@H](O)[C@H](C)O2)C1)C(=O)c1ccccc1C3=O`, the Potency was 230 nM (active).

For `CC(=O)c1ccc2c(c1)c1cc(C(C)=O)ccc1n2CCNC(C)C`, the Potency was 647 nM (active).

For `NC(=O)c1cnc2[nH]ccc2c1NC1C2CC3C[C@H]1CC(O)(C3)C2` (stereo partly drawn), the Potency is 458 nM (active).

As for `CN1CC[C@H](c2c(O)cc(O)c3c(=O)cc(-c4ccccc4Cl)oc23)[C@H](O)C1`, the Potency was 102 nM (active).

As to `CC(C)C[C@H](NC(=O)CNC(=O)c1cc(Cl)ccc1Cl)B1OC(=O)CC(CC(=O)O)(C(=O)O)O1` (stereo partly drawn), the Potency is 814 nM (active).

As for `COc1cccc2c1C(=O)c1c(O)c3c(c(O)c1C2=O)C[C@@](O)(C(C)=O)C[C@@H]3O[C@H]1C[C@H](N)[C@H](O)[C@H](C)O1`, the Potency is 458 nM (active).

Take `C=C1C(=O)O[C@@H]2[C@H]3O[C@]3(C)CCC=C(C)CC[C@@H]12`: the Potency is 2890 nM (active).

With `CN(C)Cc1c(C(=O)NCCOc2ccc(C(=O)NO)cc2)oc2ccccc12`, the Potency is 162 nM (active).

On to `COc1cccc2c1C(=O)c1c(O)c3c(c(O)c1C2=O)C[C@@](O)(C(=O)CO)C[C@@H]3O[C@H]1C[C@H](N)[C@H](OC2CCCCO2)[C@H](C)O1` (stereo partly drawn), for which the Potency was 5140 nM (active).

In the case of `NC(=O)Nc1sc(-c2ccc(F)cc2)cc1C(N)=O`, the Potency is 1450 nM (active).

As for `CCc1c(-c2ccccc2C)nc2c(C#N)c[nH]n2c1=O`, the Potency result was “inactive”.

For `CCNC(=O)c1noc(-c2cc(C(C)C)c(O)cc2O)c1-c1ccc(CN2CCOCC2)cc1`, the Potency result was “inactive”.

Consider `O=C1CN2Cc3c(ccc(Cl)c3Cl)N=C2N1`, for which the Potency entry is “inactive”.

On to `CC(C)c1cc(CNc2nc(Nc3cc(C4CC4)[nH]n3)cc(N3CCN(C)CC3)n2)on1`, for which the Potency is 4580 nM (active).

Regarding `CNC(=O)c1nn(C)c2c1C(C)(C)Cc1cnc(Nc3ccc(N4CCN(C)CC4)cc3)nc1-2`, the Potency was 5760 nM (active).

On to `Cc1c[nH]c2nc(Nc3ccc(N4CCN(C)CC4)c(F)c3)nc(-c3cccc(CC#N)c3)c12`, for which the Potency is 1620 nM (active).

With `CN1CCC(c2c(O)cc(O)c3c(=O)cc(-c4ccccc4Cl)oc23)C1CO` (stereo not drawn), the Potency was 408 nM (active).

On to `O=C(NC1CCNCC1)c1[nH]ncc1NC(=O)c1c(Cl)cccc1Cl`, for which the Potency was 258 nM (active).

With `CNC(=O)c1ccc(Nc2ncc(C(F)(F)F)c(NCc3nccnc3N(C)S(C)(=O)=O)n2)cc1`, the Potency was 6470 nM (active).

With `Cc1cc(O)c(-c2ccc([C@@H](C)CN)cc2)c2c1[nH]c(=O)c1sccc12`, the Potency is 18.2 nM (active).

With `C=C1C(=O)O[C@@H]2[C@H]3O[C@]3(C)CC/C=C(\C)CC[C@@H]12`, the Potency is 7260 nM (active).

On to `C[C@H]1C[C@@H]2[C@H]([C@@H](O)C[C@@]3(C)[C@H]2CC[C@]3(O)C(=O)CO)[C@@]2(C)C=CC(=O)C=C12`, for which the Potency entry is “inactive”.
